HT1080-NT tox: kills 2HG-producing HT-1080-NT fibrosarcoma cells | HT-1080-NT fibrosarcoma viability, CellTiter-Glo ATP luminescence, 48 h | AID 686970 | Potency, µM (titrated, usually from 46.1 µM), for inactives: top-dose activity, negative = less viability, actives largely listed as cytotoxic | 360,000 tested, 1.6% active;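 note: NT is the 2HG producing partner of a matched IDH1 knockdown line; potency is the fitted concentration of half-maximal effect; 0% = DMSO-treated cells and -100% = media-only wells without cells; nearly all actives have a fitted effect of over 55% in size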
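Fibrosarcoma NT cells, 750 per well in 5% FBS RPMI, were exposed to compound for 48 hours. Viability: CellTiter-Glo luminescence.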
IL1B secr inh: inhibitors of inflammasome signaling (IL-1 beta secretion). THP-1 LPS/ATP IL-1B secretion, AlphaLISA, 16 h; stronger effect = lower value. activity change, % at 57.5 µM. 360,000 tested, 4.7% active. AID 743279; in the data active = activity change below about -50%; inconclusive = mostly about -30% to -49%; note: % is set by controls: 0 for no effect and ±100 for the full control effect
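Secreted IL-1B measured by AlphaLISA bead assay after 16 h compound exposure of THP-1 cells; compounds (final up to 57.5 uM) added 1 h before LPS (250 ng/mL) and ATP (1.25 mM) stimulation; lower signal means less secretion.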
TGFb SMAD3 inh: blocks TGF-b signaling. AID 588855. HepG2 CAGA-GFP TGF-b/SMAD3 reporter, GFP fluorescence, 18 h; TGF-beta stimulated, 500 pg/mL final. 410,000 tested, 1.2% active. Potency, µM (doses to about 46.1 µM), for the others: at the highest dose activity, negative = inhibition, actives largely listed as inhibitors; note: potency is the fitted concentration of half-maximal effect; % is set by controls: 0 for no effect and ±100 for the full control effect; nearly all actives have a fitted effect of over 65% in size
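HEPG2 CAGA-GFP reporter cells (1000/well, DMEM with 1% FBS) received compounds, then recombinant TGF-beta at 500 pg/mL final for 18 hours at 37 degrees C. Per-cell GFP summed per well was normalised to unstimulated and stimulated DMSO controls before curve fitting.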
Giardia killer: kills Giardia lamblia | Giardia lamblia trophozoite viability | 340,000 tested, 0.15% active | activity change, % at 7.66 µM, hits read low | AID 540267; in the data active = activity change below about -80%; inconclusive = between about -30% and that limit;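 note: parasites exposed to compound for two days anaerobically before the ATP read; % is set by controls: 0 for no effect and ±100 for the full control effect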
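Trophozoites 100 cells/well + cpd; 48 hrs, 37 deg C, anaerobic. ATPLite 1-Step added, 15-30 min RT, luminescence read (ATP-based viability).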
HepG2 viability: HepG2 cytotoxicity, counter-screen for TGF-b inhibitors. 410,000 tested, 0.76% active. HepG2 CAGA-GFP viability, ATP luminescence, 18 h. Potency, µM (titrated, usually from 46.1 µM), for the others: at the highest dose activity change, negative = cytotoxicity, usual class: cytotoxic. AID 588856; note: potency is the fitted concentration of half-maximal effect
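CellTiter-Glo luminescence gave cytotoxicity after 18 hours at 37 degrees C. The cells were HepG2 CAGA-GFP in 1% FBS DMEM, stimulated with 500 pg/mL TGF-beta after compound addition. %Activity was normalised to no-cell wells (complete cell-killing) and DMSO (no toxicity), and curves were fitted and classified.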
HT1080 IDH1KD tx: kills HT-1080 cells with IDH1 knockdown; HT-1080 IDH1 knockdown viability, ATP luminescence, 48 h; Potency, µM (top dose mostly 46.1 µM), inactives show at the top dose activity, negative = toxicity, usual class: cytotoxic; 360,000 tested, 2% active;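 note: potency is the fitted concentration of half-maximal effect; 0% = DMSO wells and -100% = cell-free medium wells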
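Cytotoxicity counter-line: IDH1KD HT-1080, 48 h, CellTiter-Glo. Curves classed by r2, magnitude and activity.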
Active calls of the source: *; u = inconclusive; x = no result given; ! = repeats disagree. Only some compounds are listed: those with a hit (about 6.5% of all), similar ones and a draw of the others. Unless noted, calls come from the whole dose curve; as a rule, active = well fitted curve in the direction sought with a large enough effect; inconclusive = small, poorly fitted or top-dose-only effect, or another doubt; inactive = no such curve, though single readings can be large; an effect the other way counts as inactive or inconclusive.

SMILES	HT1080-NT tox	IL1B secr inh	TGFb SMAD3 inh	Giardia killer	HepG2 viability	HT1080 IDH1KD tx
COCCNC(=O)CCCn1c(SCC(=O)NCc2ccc(C)cc2)nc2c(sc3ccccc32)c1=O	x	x	5.5%	x	0.5%	x
CCCN1CCc2c(sc(NC(=O)C3CCN(S(=O)(=O)c4cccs4)CC3)c2C(N)=O)C1	-6.2%	-62.2*	-5.7%	36.1	-16.7%	-4.5%
Cc1ccccc1NC(=O)c1sc2nc3c(c(-c4ccco4)c2c1N)CCC3	19.2%	-69.5*	0.0%	-3.8	2.0%	15.7%
Cc1ccc(Cn2nc(C)c(NC(=O)c3cc(-c4ccco4)on3)c2C)cc1	-2.0%	7.8	-0.7%	-9.1	-23.7%	u
Cc1ccc(S(=O)(=O)N2CCN(C(=O)CSc3ccc(Cl)cc3)CC2)cc1	12.0%	-60.7*	-29.0%	8.5	-3.9%	12.1%
C/C(=N\N(Cc1ccccc1)c1ccccc1)c1cccnc1	1.2%	-51.2*	4.5%	-3.9	-19.9%	-11.3%
COc1ccc(NC(=O)Nc2nnc(Cc3ccccc3)s2)cc1	u	u	3.1%	0.6	0.3%	u
COc1cccc(N(CC(=O)Nc2cccc(C(C)=O)c2)S(C)(=O)=O)c1	5.0%	-7.2	17.6%	-6.4	-1.9%	2.7%
CC(C)CN1CCN(C(=O)COC(=O)c2ccc(S(C)(=O)=O)c([N+](=O)[O-])c2)CC1	x	x	4.47µM*	x	4.47µM*	x
COc1ccc(-c2csc3ncnc(N4CCN(c5cccc(Cl)c5)CC4)c23)cc1	-0.8%	10.4	u	-3.6	-0.7%	-10.9%
COc1ccccc1CN1CCCC(CN(CCN(C)C)C(=O)C2CCCC2)C1 (configuration not stated)	0.5%	-52.4*	1.2%	-6.5	0.6%	-18.6%
COc1ccc(C(CCNC(C)c2ccccc2)C(C)C)cc1 (configuration not stated)	u	x	u	-15.1	-94.0%	u
CCOC(=O)N1C(=O)[C@@](c2ccc(Cl)cc2)(C(C)C)N1C(=O)OCC	u	-112.8*	u	u	15.8µM*	u
O=C(Nc1ccn(CCCNCc2ccccc2)c(=O)n1)OCc1ccccc1	-13.0%	4.7	u	-2.4	1.5%	-10.0%
CCOC(=O)c1c(CN2CCNCC2)nc2ccc(Cl)cc2c1-c1ccccc1	-16.1%	-64.2*	15.8µM*	4.2	-116.3%	u
COc1ccc(NC(=O)C2CCCN(C)C2)cc1OCC(C)C (configuration not stated)	0.8%	-2.6	-7.2%	10.5	4.2%	0.4%
O=C(Nc1ccccc1F)c1ccc([N+](=O)[O-])s1	u	-68.3*	u	u	-67.6%	u
CC(C)(C)NC(=O)CSc1nnc(-c2ccccn2)n1Cc1ccccc1	1.8%	2.1	6.7%	21.2	5.9%	1.8%
CCOC(=O)Cc1nnc(NC(=O)c2ccccc2OC)s1	17.2%	-14.2	-13.8%	-0.1	12.7%	2.4%
O=c1c2ccccc2nc(/C=C/c2c[nH]c3ccccc23)n1CCO	u	-92.3*	2.9%	-4.1	-5.7%	u
OCC1(Cc2ccccc2)CCCN(Cc2ccc3c(c2)OCCO3)C1 (configuration not stated)	-7.9%	-13.9	-1.1%	12.8	-0.4%	-3.1%
O=[N+]([O-])c1ccc2c(c1)-c1ccccc1C2=NO	0.3%	-74.7*	u	-4.2	-12.4%	5.9%
Nc1cccc2c1C(=O)N(CC(=O)NC13CC4CC(CC(C4)C1)C3)C2=O	-2.5%	26.5	1.1%	19.3	-0.4%	-2.0%
O=C(Nc1ccc(Oc2ccc(NC(=O)Nc3ccc([N+](=O)[O-])cc3)cc2)cc1)Nc1ccc([N+](=O)[O-])cc1	u	-87.6*	u	0.1	-15.0%	u
Cc1ccc(-c2noc(COc3ccc4c(c3)OCO4)n2)cc1	11.2%	16.5	24.7%	-4.4	4.2%	14.8%
SMILES	HT1080-NT tox	IL1B secr inh	TGFb SMAD3 inh	Giardia killer	HepG2 viability	HT1080 IDH1KD tx
CCCn1ccc2c(OCC(=O)Nc3ccc(NC(C)=O)cc3)cccc2c1=O	-3.4%	-13.5	7.1%	-8.9	-11.6%	-0.8%
O=C(c1ccc(CS(=O)c2ccccc2Cl)o1)N1CCN(c2ccccn2)CC1 (configuration not stated)	u	-0.7	15.4%	7.6	1.6%	7.31µM*
CCOC(=O)N1CCN(S(=O)(=O)c2ccc(OC)c(Cl)c2Cl)CC1	-8.8%	-2.8	-11.2%	-15.4	0.4%	-7.9%
COCCCNC(=O)c1ccc(Cn2c(=O)c3ccccc3n(Cc3ccccc3C)c2=O)cc1	u	6.4	-30.4%	-7.9	-31.7%	16.4µM*
CC1=CC(C)(C)N(S(=O)(=O)c2ccc(F)cc2)c2ccc(C)cc21	7.08µM*	36.7	-23.4%	10.1	-42.4%	u
O=C(COc1ccccc1)NCC(c1ccco1)N1CCN(c2ccc(F)cc2)CC1 (configuration not stated)	-18.1%	-53.7*	-2.6%	u	-4.9%	-1.8%
CC(C)c1ccc(NC(=O)N2CCc3nc(NCc4cccc(Oc5ccccc5)c4)ncc3C2)cc1	u	-0.1	-18.1%	x	-15.6%	u
Cc1nnsc1S(=O)c1ccc(Cl)c(Cl)c1 (configuration not stated)	u	-62.0*	7.8%	6.0	-8.8%	u
COC(=O)N1C(=O)[C@](c2ccccc2)(C(C)C)N1C(=O)OC	-1.1%	-91.9*	-49.2%	-16.6	-38.1%	-0.4%
O=C(O)c1cc([N+](=O)[O-])ccc1-c1ccc([N+](=O)[O-])cc1C(=O)O	8.7%	u	-1.8%	x	4.7%	16.9%
COc1ccccc1NC(=O)CSc1nnc(NC(=O)Nc2ccc(C)cc2)s1	x	x	5.62µM*	x	-54.1%	x
CCOC(=O)N/N=C/c1cn(CCCOc2ccc(C)cc2)c2ccccc12	0.8%	-11.7	-27.2%	-7.4	-21.5%	-6.7%
CCCC(=O)Nc1c(-c2cccs2)c(=O)c2ccccc2n1C	16.2%	10.2	-15.8%	-13.8	-19.5%	1.6%
O=C(Cn1cnc2c(NCc3ccccc3)ncnc21)NCc1ccccc1	8.2µM*	85.2	-16.7%	-0.2	3.6%	6.51µM*
